Experimental data published in ChEMBL document CHEMBL4513146, “CO-ADD screening of Karazin Kharkiv National University (Ukraine) compounds”.
Entries with a potency or affinity are not part of this list.

Tests used:
Klebsiella pneumoniae = settings: Concentration 32 ug.mL-1;; ASSAY_TEST Inhibition of Bacterial Growth; detection method Absorption (OD600); MEDIA CAMHB; plate type 384well; NBS; CORNING #3640; time 18 hr
Candida albicans = settings: Concentration 32 ug.mL-1; ASSAY_TEST Inhibition of Fungal Growth; detection method Absorption (OD530)
Cryptococcus neoformans = settings: Concentration 32 ug.mL-1; ASSAY_TEST Inhibition of Fungal Growth; detection method Resazurin; Absorption (OD600-OD570); plate type 384well; NBS; CORNING #3640

Row | SMILES | Inhibition (Klebsiella pneumoniae) [%] | Inhibition (Candida albicans) [%] | Inhibition (Cryptococcus neoformans) [%]
1 | COc1ccccc1Cn1c(=O)c2sccc2n2c(=O)n(Cc3ccccc3)nc12 | 5.78 | -0.06 | -28.67
2 | CCc1nnc2c(SCC(=O)Nc3ccc(C(=O)OC)cc3)nc3ccccc3n12 | 5.41 | 4.91 | -21.71
3 | N#Cc1ccc(NC(=O)Cn2nc3c(Oc4ccccc4)nccn3c2=O)cc1 | 4.51 | 0.35 | -7.22
4 | COc1ccccc1-n1ccn2c(SCC(=O)c3ccc(C)cc3C)nnc2c1=O | 6.45 | 3.89 | -10.37
5 | Cc1ccc(CNC(=O)Cn2nc3c(Sc4cccc(F)c4)nccn3c2=O)cc1 | -2.32 | 4.04 | -11.39
6 | CN(C(=O)Cn1nc2n(Cc3ccco3)c(=O)c3sccc3n2c1=O)c1ccccc1 | -0.68 | 2.07 | -9.74
7 | Cc1ccc(-c2ccc3nn(Cc4cccc(Br)c4)c(=O)n3n2)cc1C | 14.87 | 0.19 | -18.95
8 | Cc1cc2nn(CC(=O)Nc3ccc(C)c(F)c3)c(=O)n2c(Nc2ccc(C)c(F)c2)n1 | 13.96 | 19.28 | -10.18
9 | N#Cc1ccc(NC(=O)CSc2nnc3c4cc(-c5ccc(F)cc5)nn4ccn23)cc1 | 11.54 | 18.84 | -16.45
10 | Cc1ccc(Nc2cc(C)n3c(=O)n(CCOc4ccc(F)cc4)nc3n2)cc1 | 19.26 | 2.38 | -10.19
11 | CCc1ccccc1Sc1nccn2c(=O)n(CC(=O)Nc3ccc(OC)c(Cl)c3)nc12 | 5.33 | 13.19 | 0.67
12 | Cc1ccc(Sc2nccn3c(=O)n(CC(=O)Nc4cccc(Br)c4)nc23)c(C)c1 | 7.97 | 8.72 | -18.33
13 | Cc1cccc(N(Cc2ccccc2F)S(=O)(=O)c2ccc3nncn3c2)c1 | -1.12 | 0.03 | -7.87
14 | Cc1cc2nn(CC(=O)Nc3ccc4c(c3)OCCO4)c(=O)n2c(Nc2ccccc2C)n1 | 6.73 | 7.15 | -3.99
15 | Cc1ccc(-c2ccc3nnc(CCC(=O)NCc4ccc(C(F)(F)F)cc4)n3n2)cc1C | 11.76 | 2.25 | -1.58
16 | COc1ccccc1N1CCN(C(=O)Cn2nc3ccc(-c4ccccc4)nn3c2=O)CC1 | 2.09 | 1.1 | -5.13
17 | COc1ccc(NC(=O)Cn2nc3c(Sc4ccccc4)nccn3c2=O)cc1OC | 6.09 | 1.58 | -22.41
18 | Cc1nnc2ccc(S(=O)(=O)N(Cc3ccccc3F)c3cc(F)cc(F)c3)cn12 | -4.61 | 2.54 | -9.43
19 | Cc1ccc(NC(=O)Cn2nc3ccc(SC(C)C)nn3c2=O)c(Cl)c1 | 9.56 | 10.62 | -1.74
20 | CC(C)c1ccc(CNC(=O)CCc2nnc3c(N4CCCCC4)nc4ccccc4n23)cc1 | 8.5 | 0.52 | -24.76
21 | CCOc1ccc(NC(=O)Cn2nc3ccc(-c4ccccc4)nn3c2=O)cc1 | 6.87 | 4.93 | -6.8
22 | Cc1cccc(NC(=O)Cn2nc3c4cc(-c5ccc(F)cc5)nn4ccn3c2=O)c1C | 6.39 | 16.67 | -22.65
23 | Cc1cc(C)cc(NC(=O)CSc2nnc3c(=O)n(-c4ccc(Br)cc4)ccn23)c1 | 11.44 | 6.21 | -22.2
24 | Cc1cc(C)cc(Oc2nccn3c(=O)n(CC(=O)Nc4ccc(Cl)cc4F)nc23)c1 | 14.33 | 0.59 | -7.4
25 | Cc1cc(Nc2ccc(F)cc2)nc2nn(Cc3cccc(C#N)c3)c(=O)n12 | 10.49 | 2.04 | -10.7
26 | Cc1cccc(C)c1NC(=O)CSc1nnc2ccc(C(=O)Nc3cccc(F)c3)cn12 | 10.23 | 10.31 | -3.65
27 | CCc1ccc(N(Cc2cccc(C)c2)S(=O)(=O)c2cccn3c(C)nnc23)cc1 | 2.32 | 4.84 | -3.55
28 | COc1ccc(-c2nc(CSc3nc4ccccc4n4c(C(C)C)nnc34)c(C)o2)cc1OC | -2.06 | 3.02 | -7.98
